Results published in PubChem BioAssay (Tox21).
Records with an inconclusive call do not appear. Entries that show only a call come without a potency. Activity calls are given as the source filed them. Unless noted, calls follow the shape of the dose curve; as a rule, active = well fitted curve in the direction sought with a large enough effect in the repeat runs; inconclusive = weak or mixed curves; inactive = no such curve, though single readings can be large; an effect the other way counts as inactive or inconclusive.

How the values were obtained:
[1] = molecular target: Thyrotropin receptor (Homo sapiens) (UniProt P16473); test: qHTS assay to identify small molecule antagonists of the thyroid stimulating hormone receptor (TSHR) signaling pathway (AID 1259385; calls by dose curve; also: nearly all actives have a fitted effect of over 20% in size)
Chain of Thyrotropin receptor (Homo sapiens) (P16473 whole entry, looked up): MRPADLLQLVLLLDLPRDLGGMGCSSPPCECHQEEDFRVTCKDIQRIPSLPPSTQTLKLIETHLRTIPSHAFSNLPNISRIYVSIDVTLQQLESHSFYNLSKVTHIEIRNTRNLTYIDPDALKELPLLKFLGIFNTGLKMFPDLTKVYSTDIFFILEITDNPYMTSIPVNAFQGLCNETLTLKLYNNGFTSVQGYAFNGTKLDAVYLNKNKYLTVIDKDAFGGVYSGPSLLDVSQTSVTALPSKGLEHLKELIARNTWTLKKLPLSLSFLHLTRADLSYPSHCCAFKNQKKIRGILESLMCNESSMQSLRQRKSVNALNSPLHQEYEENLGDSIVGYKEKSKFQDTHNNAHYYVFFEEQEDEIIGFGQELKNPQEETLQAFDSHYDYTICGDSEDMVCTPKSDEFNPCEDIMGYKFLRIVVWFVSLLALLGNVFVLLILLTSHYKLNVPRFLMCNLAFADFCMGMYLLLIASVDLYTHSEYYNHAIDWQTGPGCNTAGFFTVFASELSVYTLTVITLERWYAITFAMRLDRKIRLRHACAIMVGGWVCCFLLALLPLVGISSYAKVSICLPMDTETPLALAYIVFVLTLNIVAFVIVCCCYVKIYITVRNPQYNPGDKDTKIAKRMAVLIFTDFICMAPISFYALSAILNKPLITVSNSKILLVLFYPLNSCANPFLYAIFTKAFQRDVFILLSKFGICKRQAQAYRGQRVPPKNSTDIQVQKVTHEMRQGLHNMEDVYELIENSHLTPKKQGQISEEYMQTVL
How it was run: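 Antagonist mode: compound-treated TSHR-expressing HEK293 cells were stimulated with 1.5 ng/mL TSH (final) in presence of Ro20-1724 for 30 min at RT. HTRF cAMP detection after 1 h; each compound tested at 15 concentrations, triplicate.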

[2] = qHTS assay to identify small molecule agonists of the estrogen receptor alpha (ER-alpha) signaling pathway in the presence of an antagonist - cell viability counter screen (AID 1259386);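 also: series mostly up to about 92 µM; cells exposed to compounds for 22 h at 37 °C before the viability read; nearly all actives have a fitted effect of over 30% in size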
How it was run: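 Viability counter screen using VM7Luc4E2 (full-length ER-alpha, four ERE-luciferase). The cells were treated with compounds alongside ICI-182,780 10.0nM for 22hr, and live-cell protease fluorescence was quantified with CellTiter-Fluor.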

[3] = molecular target: Progesterone receptor (Homo sapiens) (UniProt P06401); test: qHTS assay to identify small molecule agonists of the progesterone receptor (PR) signaling pathway (AID 1346784; calls by dose curve; also: nearly all actives have a fitted effect of over 30% in size)
Chain of Progesterone receptor (Homo sapiens) (P06401 whole entry, looked up): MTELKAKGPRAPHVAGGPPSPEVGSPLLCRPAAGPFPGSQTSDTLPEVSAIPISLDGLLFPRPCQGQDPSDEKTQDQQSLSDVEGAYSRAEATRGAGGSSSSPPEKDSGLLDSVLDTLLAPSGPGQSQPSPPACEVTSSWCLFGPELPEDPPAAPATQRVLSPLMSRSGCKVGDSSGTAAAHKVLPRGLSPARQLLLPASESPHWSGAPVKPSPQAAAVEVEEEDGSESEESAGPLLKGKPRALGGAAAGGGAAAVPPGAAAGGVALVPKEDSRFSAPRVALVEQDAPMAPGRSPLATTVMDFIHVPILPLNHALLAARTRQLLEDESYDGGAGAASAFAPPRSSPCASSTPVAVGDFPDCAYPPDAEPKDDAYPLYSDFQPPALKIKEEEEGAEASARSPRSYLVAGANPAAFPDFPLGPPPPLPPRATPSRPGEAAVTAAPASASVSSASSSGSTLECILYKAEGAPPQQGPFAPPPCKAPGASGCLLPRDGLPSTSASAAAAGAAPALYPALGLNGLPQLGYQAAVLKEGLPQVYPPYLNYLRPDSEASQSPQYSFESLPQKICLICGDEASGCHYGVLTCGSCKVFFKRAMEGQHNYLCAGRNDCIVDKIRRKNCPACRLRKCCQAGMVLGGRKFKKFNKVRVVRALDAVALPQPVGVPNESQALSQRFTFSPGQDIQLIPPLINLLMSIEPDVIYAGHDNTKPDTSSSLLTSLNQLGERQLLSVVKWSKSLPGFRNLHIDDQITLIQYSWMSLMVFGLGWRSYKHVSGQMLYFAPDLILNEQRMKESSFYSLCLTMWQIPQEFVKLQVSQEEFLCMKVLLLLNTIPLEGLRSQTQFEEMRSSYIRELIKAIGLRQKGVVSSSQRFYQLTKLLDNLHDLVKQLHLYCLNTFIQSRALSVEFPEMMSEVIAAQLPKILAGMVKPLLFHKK
How it was run: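 Reporter assay, GripTite PR-UAS-bla HEK 293T cells: 16 hr exposure to DMSO-dissolved compounds at 37C, 5% CO2, in steroid-depleted (2% charcoal-stripped FBS) medium; beta-lactamase measured by FRET fluorescence.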

[4] = molecular target: Progesterone receptor (Homo sapiens) (UniProt P06401); test: qHTS assay to identify small molecule antagonists of the progesterone receptor (PR) signaling pathway (AID 1346795; active = well fitted inhibition curve with a large enough effect in the signal ratio in the repeat runs, not every such curve was filed as active; the % refers to the signal ratio)
How it was run: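 Stimulus R5020 at 1 nM final; cells HEK293T PR-UAS-bla; medium with 2% charcoal-stripped FBS; compound exposure 16 hr at 37C, 5% CO2; detection by FRET beta-lactamase substrate, 2 hr, room temperature.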

[5] = qHTS assay to identify small molecule antagonists of the progesterone receptor (PR) signaling pathway - cell viability counter screen (AID 1346798); also: series mostly up to about 92 µM; nearly all actives have a fitted effect of over 50% in size
How it was run: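 In the same plates used for the beta-lactamase readout, cell viability of compound- and R5020-treated PR-UAS-bla HEK293T cells (16 hr, 37C) was assessed by CellTiter-Glo luminescence.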

[6] = qHTS assay to identify small molecule agonists of the TGF-beta/Smad signaling pathway - cell viability counter screen (AID 1346829); also: top concentration of the series differs between compounds; nearly all actives have a fitted effect of over 45% in size
How it was run: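 After overnight seating at 37 C and 5% CO2, reporter cells got compounds for 5 hr and FRET substrate for 2 hr; cell viability then came from CellTiter-Glo luminescence.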

[7] = qHTS assay to identify small molecule agonists of the TGF-beta/Smad signaling pathway (AID 1346859; active = well fitted activation curve with a large enough effect in the signal ratio in the repeat runs, not every such curve was filed as active; the % refers to the signal ratio; also: series mostly up to about 77 µM)
How it was run: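 Screening used HEK 293T SBE-bla cells at 4,000/well. Test agents: 5 hr, 37 C. Detection: FRET substrate, 2 hr RT, then excitation 405 nm with emissions at 460 and 530 nm.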

[8] = molecular target: Thyrotropin-releasing hormone receptor (Homo sapiens) (UniProt P34981); test: qHTS assay to identify small molecule antagonists of the thyrotropin-releasing hormone receptor (TRHR) signaling pathway (AID 1346877; active = well fitted inhibition curve with a large enough effect in the repeat runs, not every such curve was filed as active; also: series mostly up to about 51 µM)
Chain of Thyrotropin-releasing hormone receptor (Homo sapiens) (P34981 whole entry, looked up): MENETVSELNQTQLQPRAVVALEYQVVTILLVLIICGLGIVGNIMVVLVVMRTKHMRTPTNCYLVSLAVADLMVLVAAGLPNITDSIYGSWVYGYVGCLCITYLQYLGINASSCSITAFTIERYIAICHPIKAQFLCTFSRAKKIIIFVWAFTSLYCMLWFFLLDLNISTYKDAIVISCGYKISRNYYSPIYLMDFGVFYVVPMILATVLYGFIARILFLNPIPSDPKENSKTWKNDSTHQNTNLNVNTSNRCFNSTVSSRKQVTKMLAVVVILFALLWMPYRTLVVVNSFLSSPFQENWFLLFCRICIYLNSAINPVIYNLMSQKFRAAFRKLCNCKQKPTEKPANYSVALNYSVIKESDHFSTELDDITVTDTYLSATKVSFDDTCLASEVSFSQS
How it was run: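 Following an 18 h incubation at 37 °C and a 2 h calcium dye load, TRHR-HEK293 cells were exposed to compound (5 min, room temperature) and challenged with TRH, 1 nM final.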

[9] = molecular target: Thyrotropin-releasing hormone receptor (Homo sapiens) (UniProt P34981); test: qHTS assay to identify small molecule agonists of the thyrotropin-releasing hormone receptor (TRHR) signaling pathway (AID 1346891; calls by dose curve; also: series mostly up to about 58 µM)
How it was run: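 Readout was intracellular calcium fluorescence in TRHR-Hek293 cells. Cells were incubated 18 h, dye-loaded 2 h at 37 °C, and treated with compound in agonist mode.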

[10] = Caspase-3/7 induction in HepG2 cells by small molecules, qHTS assay (AID 1346978); also: nearly all actives have a fitted effect of over 15% in size
How it was run: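 Caspase-3/7 induction was measured by Caspase-Glo 3/7 luminescence (30 min, room temperature) after a 17 hr compound exposure of wild-type HepG2 cells seeded at 2,000 per well and pre-incubated 5 hr.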

[11] = Caspase-3/7 induction in CHO-K1 cells by small molecules, qHTS cell viability counter screen (AID 1346979); also: nearly all actives have a fitted effect of over 35% in size; also: potency is read from the fitted curve at half-maximal effect
How it was run: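 Following a 5hr settling period, CHO-K1 cells at 1,500 per well received DMSO-dissolved compounds. Cell viability was quantified 16hr later by CellTiter-Fluor fluorescence, measured after 1hr with reagent at 37C.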

[12] = Caspase-3/7 induction in CHO-K1 cells by small molecules, qHTS assay (AID 1346980); also: nearly all actives have a fitted effect of over 15% in size
How it was run: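 Luminescent Caspase-Glo 3/7 read (30min, room temperature) quantified apoptosis induction. Cells were wild-type CHO-K1, treated with compound for 17hr at 37 C and 5% CO2.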

[13] = Caspase-3/7 induction in HepG2 cells by small molecules, qHTS cell viability counter screen (AID 1346981); also: series mostly up to about 92 µM; nearly all actives have a fitted effect of over 30% in size
How it was run: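 Viability determined by CellTiter-Fluor fluorescence in HepG2 wells also used for the luminescent Caspase-Glo 3/7 read. Compounds were present for 16 hr at 37 C, 5% CO2 before reagent addition.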

[14] = qHTS assay to identify small molecule agonists of the progesterone receptor (PR) signaling pathway - cell viability counter screen (AID 1346799; calls by dose curve; also: nearly all actives have a fitted effect of over 45% in size)
How it was run: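 Multiplexed viability read: CellTiter-Glo luminescence, 30 min RT, following LiveBLAzer FRET measurement on PR-UAS-bla HEK293T cells exposed to compounds 16 hr.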

[15] = qHTS assay to identify small molecule antagonists of the TGF-beta/Smad signaling pathway - cell viability counter screen (AID 1346824); also: nearly all actives have a fitted effect of over 50% in size
How it was run: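 Cytotoxicity counter-screen run in the same wells as the beta-lactamase Smad reporter read: CellTiter-Glo luminescence after 30 min at room temperature. HEK 293T SBE-bla cells had 5 hr compound exposure at 37 C with TGF-beta1 (0.25 ng/mL stock).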

[16] = Human pregnane X receptor (PXR) small molecule agonists, qHTS cell viability counter screen (AID 1346977); also: nearly all actives have a fitted effect of over 50% in size
How it was run: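 In each well, the PXR reporter HepG2 line was checked for viability: CellTiter-Fluor reagent added 23hr post-dosing, fluorescence read after 1hr incubation at 37C.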

[17] = molecular target: Nuclear receptor subfamily 1 group I member 2 (Homo sapiens) (UniProt O75469); test: Human pregnane X receptor (PXR) small molecule agonists, qHTS assay (AID 1346982); also: nearly all actives have a fitted effect of over 35% in size; also: potency is read from the fitted curve at half-maximal effect
Chain of Nuclear receptor subfamily 1 group I member 2 (Homo sapiens) (O75469 whole entry, looked up): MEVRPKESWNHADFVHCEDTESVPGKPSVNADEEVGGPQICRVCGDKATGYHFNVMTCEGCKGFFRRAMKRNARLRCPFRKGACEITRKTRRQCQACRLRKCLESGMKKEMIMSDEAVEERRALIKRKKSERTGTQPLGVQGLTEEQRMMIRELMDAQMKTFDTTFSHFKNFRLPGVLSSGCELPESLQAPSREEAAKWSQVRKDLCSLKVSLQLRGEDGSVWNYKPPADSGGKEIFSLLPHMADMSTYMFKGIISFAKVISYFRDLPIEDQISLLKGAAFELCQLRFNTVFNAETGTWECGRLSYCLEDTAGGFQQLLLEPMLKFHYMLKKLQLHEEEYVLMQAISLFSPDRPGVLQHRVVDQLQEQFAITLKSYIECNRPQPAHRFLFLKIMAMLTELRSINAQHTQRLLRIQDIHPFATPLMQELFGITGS
How it was run: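 Compound-induced hPXR transactivation of a CYP3A4 luciferase reporter was scored in HepG2 PXR-Luc cells over 24 hr at 37 C, 5% CO2, by luminescence.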

[18] = molecular target: Nuclear receptor subfamily 1 group I member 2 (Rattus norvegicus) (UniProt Q9R1A7); test: Rat pregnane X receptor (rPXR) activation by small molecules, qHTS assay (AID 1346983); conditions: rPXR luciferase reporter cells, One-Glo luminescence, 24 h; max activation: active compounds read high; also: nearly all actives have a fitted effect of over 20% in size
Chain of Nuclear receptor subfamily 1 group I member 2 (Rattus norvegicus) (Q9R1A7 whole entry, looked up): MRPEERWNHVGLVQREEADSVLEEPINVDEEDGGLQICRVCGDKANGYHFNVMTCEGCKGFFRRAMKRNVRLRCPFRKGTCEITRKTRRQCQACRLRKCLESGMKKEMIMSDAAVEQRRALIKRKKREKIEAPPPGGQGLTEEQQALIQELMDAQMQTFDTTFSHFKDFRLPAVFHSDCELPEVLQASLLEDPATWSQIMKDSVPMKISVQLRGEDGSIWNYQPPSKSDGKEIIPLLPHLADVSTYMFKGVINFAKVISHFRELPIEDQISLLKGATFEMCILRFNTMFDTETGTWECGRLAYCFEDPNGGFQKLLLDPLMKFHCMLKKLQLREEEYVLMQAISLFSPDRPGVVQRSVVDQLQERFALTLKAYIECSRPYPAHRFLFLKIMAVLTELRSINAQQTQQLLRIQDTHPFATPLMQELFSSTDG
How it was run: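 Luminescent readout (One-Glo luciferase, 30 min room temperature) followed 24 hr compound treatment at 37 C of rPXR cells plated 2,000 per well and preincubated 5hr; qHTS format with compounds delivered in DMSO.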

[19] = molecular target: Nuclear receptor subfamily 1 group I member 2 (Homo sapiens) (UniProt O75469); test: CYP3A4 induction through human pregnane X receptor (PXR) by small molecules, qHTS assay (AID 1346984); also: nearly all actives have a fitted effect of over 40% in size
How it was run: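 Readings come from a luciferase reporter: DPX-2 cells, which are HepG2 cotransfected with PXR and a CYP3A4-promoter construct, were exposed to test compounds for 24 h at 37C before One-Glo detection.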

[20] = molecular target: Nuclear receptor subfamily 1 group I member 2 (Homo sapiens) (UniProt O75469); test: Human pregnane X receptor (PXR) activation by small molecules, qHTS assay (AID 1346985); also: nearly all actives have a fitted effect of over 40% in size
How it was run: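 DPX-2 cells (HepG2 co-transfected with a PXR response element and a CYP3A4-promoter luciferase construct) were seeded at 2,000 per well, rested 5 hr at 37C, then exposed to DMSO-dissolved compounds for 24 hr. Activation was read as luciferase luminescence.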

Structure (SMILES)	Potency [1]	Potency [2]	Potency [3]	Potency [4]	Potency [5]	Potency [6]	Potency [7]	outcome [8]	outcome [9]	Potency [10]	Potency [11]	outcome [12]	Potency [13]	Potency [14]	outcome [15]	Potency [16]	Potency [17]	max activation [18]	Potency [19]	Potency [20]
Cc1ccc2c(c1)CCCN2	inactive	inactive	inactive	inactive	inactive	inactive	inactive	inactive	inactive	inactive	inactive	inactive	inactive	–	–	–	–	–	–	–
N[C@@H](Cc1cc(I)c(O)c(I)c1)C(=O)O	inactive	inactive	inactive	inactive	–	inactive	inactive	inactive	inactive	inactive	23.7 µM (active)	inactive	–	inactive	inactive	inactive	inactive	–	–	–
COC(=O)CC(C(C)=O)C(=O)OC (stereo not drawn)	inactive	inactive	inactive	inactive	–	inactive	inactive	inactive	inactive	inactive	inactive	inactive	inactive	inactive	inactive	inactive	inactive	–	–	–
Cc1cccc2sc(N)nc12	inactive	inactive	inactive	inactive	inactive	inactive	inactive	inactive	inactive	inactive	inactive	inactive	–	–	inactive	inactive	55.1 µM (active)	–	–	–
CC(C)N(C)C	inactive	inactive	inactive	inactive	inactive	inactive	inactive	inactive	inactive	inactive	inactive	inactive	inactive	inactive	–	inactive	inactive	–	–	–
COc1cc(NS(=O)(=O)c2ccc(N)cc2)nc(C)n1	inactive	inactive	inactive	inactive	–	inactive	inactive	inactive	–	inactive	inactive	inactive	inactive	inactive	inactive	inactive	inactive	–	–	–
O=C1OC[C@H](Cc2cccc(O)c2)[C@H]1Cc1cccc(O)c1	inactive	inactive	inactive	inactive	inactive	inactive	inactive	inactive	inactive	inactive	–	inactive	inactive	–	inactive	inactive	inactive	–	–	–
CC[C@@H](CO)NCCN[C@@H](CC)CO	inactive	inactive	inactive	inactive	inactive	inactive	inactive	–	–	inactive	–	inactive	inactive	inactive	–	inactive	inactive	2.2% (inactive)	inactive	inactive
O=C(O)c1cccc(Oc2ccccc2)c1	inactive	inactive	inactive	inactive	inactive	inactive	–	inactive	–	inactive	–	inactive	inactive	inactive	inactive	inactive	inactive	–	–	–
O=C(O)c1cccc(C[C@@H]2COc3ccc(OCc4nc5cc(F)ccc5s4)cc3[C@@H]2O)c1	inactive	inactive	inactive	inactive	inactive	–	inactive	inactive	inactive	inactive	inactive	inactive	inactive	inactive	inactive	inactive	inactive	–	–	–
Cc1ccc(S(=O)(=O)NC(=O)NC2CCCCC2)cc1	inactive	inactive	inactive	inactive	–	inactive	inactive	inactive	inactive	inactive	–	inactive	inactive	inactive	inactive	inactive	inactive	-5.99% (inactive)	inactive	inactive
Cc1oc(=O)oc1COC(=O)[C@@H]1N2C(=O)[C@@H](NC(=O)[C@H](N)c3ccccc3)[C@H]2SC1(C)C	inactive	inactive	inactive	inactive	–	inactive	inactive	inactive	inactive	inactive	inactive	inactive	inactive	inactive	inactive	inactive	inactive	–	–	–
CCCCC(CC)COS(=O)(=O)O (stereo not drawn)	inactive	inactive	inactive	inactive	inactive	inactive	inactive	inactive	inactive	inactive	inactive	inactive	inactive	inactive	–	inactive	inactive	-1.14% (inactive)	inactive	inactive
CCCCCCCC(=O)Oc1c(Br)cc(C#N)cc1Br	inactive	inactive	inactive	–	–	inactive	inactive	inactive	inactive	inactive	–	inactive	–	–	inactive	inactive	inactive	–	–	–
CCCc1nc2c(C)cc(-c3nc4ccccc4n3C)cc2n1Cc1ccc(-c2ccccc2C(=O)O)cc1	inactive	inactive	inactive	inactive	–	inactive	–	inactive	–	inactive	–	inactive	–	inactive	inactive	inactive	–	-2.19% (inactive)	–	–
CC(=O)OCC1=C(C(=O)O)N2C(=O)[C@@H](NC(=O)CSc3ccncc3)[C@H]2SC1	inactive	inactive	inactive	–	inactive	–	inactive	inactive	inactive	inactive	inactive	inactive	inactive	inactive	inactive	inactive	–	-5.99% (inactive)	–	–
